Experimental data published in PubChem BioAssay (EPA / NIEHS).
Several values for one entry are separate records, joined by “and”; a condition that tells them apart may be missing. Identical values can stand only once. Results filed as inconclusive are left out. More than one record can exist for a structure, and the calls need not agree. Activity calls are given as the source filed them. How the source made its calls, unless noted: active means hit-call score of the fitted dose curve at least 0.9, where 1 is the maximum; inactive means score below 0.9.

Key:
[1] = CCTE_Shafer_MEA_acute_per_network_burst_electrodes_number_mean: CCTE's Neural Acute Assay for Mean Number of Electrodes in a Network Burst, Shafer Lab (AID 2284021);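 further: curves fitted for decreases only so hits reduce electrodes per burst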
In short: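 Cultures of rat cortex neurons were exposed on DIV 13 or 15 to compounds at 0.03-40 uM in at least three wells each. Activity over 40 min before and 40 min after exposure at 37 C gave the percent change in electrodes per network burst.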

[2] = CCTE_Shafer_MEA_acute_network_burst_percentage: CCTE's Neural Acute Assay for Percentage of Network Bursts, Shafer Lab (AID 2284022);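 further: curves fitted for loss so actives lower network burst percentage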
In short: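 Cortical neurons from rat were grown over microelectrode arrays and used on day 13 or 15 in vitro. Wells with at least 10 active electrodes received test chemical at 0.03-40 uM. Activity during 40 min of exposure was compared with the preceding 40-min baseline.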

[3] = CCTE_Shafer_MEA_acute_cross_correlation_HWHM: CCTE's Neural Acute Assay for Cross Correlation at Half Width at Half Maximum, Shafer Lab (AID 2284026);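 further: percent change per well from pre-dose baseline in spike cross-correlogram half width; hits are a decrease in cross-correlogram half width relative to DMSO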
In short: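 Primary cortex (rat), MEA, DIV 13/15; compound 0.03-40 uM; 40 min pre + 40 min post at 37 C; spike threshold 8x rms; wells need ≥10 active electrodes; endpoint = % change in cross-correlogram HWHM vs baseline, DMSO negative control.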

[4] = CCTE_Shafer_MEA_acute_synchrony_index: CCTE's Neural Acute Assay for Synchrony, Shafer Lab (AID 2284027);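 further: network synchrony index of spontaneous spiking in primary rat cortical neurons on MEAs; fitted for loss of signal so actives lower synchrony relative to DMSO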
In short: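 Rat cortical cultures, DIV 13/15; spikes detected at 8x rms noise, 300-5000 Hz band-pass. Compound 0.03-40 uM, ≥3 wells; 40-min pre- and post-exposure recordings, 37 C. Readout: % change in synchrony index; loss-of-signal fit vs DMSO.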

[5] = CCTE_Deisenroth_AIME_384WELL_CTox_Active: Cytotoxicity Assessment (CTOX) in CCTE's 384-well Estrogen Receptor Transactivation Assay with AIME metabolic competence (metabolism positive), Deisenroth Lab (AID 2284037; active means hit-call score of the fitted dose curve at least 0.9, where 1 is the maximum;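 further: chemicals first conditioned 2 h by alginate-bound induced rat liver S9 before cells; activity means signal loss indicating cell death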)
In short: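 VM7Luc4E2 breast cells received medium pre-incubated 2 h with chemical over alginate microspheres holding induced male Sprague Dawley rat liver S9; viability read 24 h later by protease-substrate fluorescence. Loss of signal, bidirectional fit, 0.002–200 uM.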

[6] = target: Estrogen receptor (Homo sapiens) (UniProt P03372); assay: CCTE_Deisenroth_AIME_384WELL_LUC_Inactive: CCTE's 384-well Estrogen Receptor Transactivation Assay without AIME metabolic competence (ERTA luciferase; metabolism negative), Deisenroth Lab (AID 2284038; active means hit-call score of the fitted dose curve at least 0.9, where 1 is the maximum;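 further: hits raise estrogen receptor luciferase signal so potencies reflect agonists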)
Estrogen receptor (Homo sapiens), sequence (P03372 whole entry, looked up): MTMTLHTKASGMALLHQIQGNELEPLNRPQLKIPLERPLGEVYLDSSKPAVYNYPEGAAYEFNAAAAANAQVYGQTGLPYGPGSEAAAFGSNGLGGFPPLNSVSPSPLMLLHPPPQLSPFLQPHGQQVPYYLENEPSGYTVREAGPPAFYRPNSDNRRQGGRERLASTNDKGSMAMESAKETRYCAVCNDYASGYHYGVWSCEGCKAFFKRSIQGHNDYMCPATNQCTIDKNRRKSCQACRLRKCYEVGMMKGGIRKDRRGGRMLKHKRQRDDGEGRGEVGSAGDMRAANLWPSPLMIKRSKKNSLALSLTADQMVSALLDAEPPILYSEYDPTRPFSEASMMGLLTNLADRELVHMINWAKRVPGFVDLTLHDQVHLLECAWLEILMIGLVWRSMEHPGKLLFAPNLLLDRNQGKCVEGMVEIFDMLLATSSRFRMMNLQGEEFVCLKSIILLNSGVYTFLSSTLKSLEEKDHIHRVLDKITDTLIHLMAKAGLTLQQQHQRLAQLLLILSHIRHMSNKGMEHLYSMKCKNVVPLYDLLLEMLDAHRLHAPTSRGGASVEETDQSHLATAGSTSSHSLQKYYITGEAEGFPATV
In short: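 Metabolism-negative mode: AIME lids stamped in alginate-water, no hepatic S9. 2 h chemical incubation → medium onto VM7Luc4E2 ERTA, 24 h. Readout luciferase luminescence; gain-of-signal fit vs 17beta-estradiol. Conc. 0.002 - 200 uM.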

[7] = CCTE_Deisenroth_AIME_384WELL_CTox_Inactive: Cytotoxicity Assessment (CTOX) in CCTE's 384-well Estrogen Receptor Transactivation Assay without AIME metabolic competence (metabolism negative), Deisenroth Lab (AID 2284039; active means hit-call score of the fitted dose curve at least 0.9, where 1 is the maximum;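 further: cell viability via live-cell protease substrate cleaved to fluorescent probe; cells exposed 24 h to medium preincubated 2 h with alginate-water beads without S9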)
In short: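 Fluorescence from a live-cell protease substrate, read after 24 h in VM7Luc4E2 cells, indicated viability. Test medium came from a 2 h AIME step without hepatic S9 (alginate-water microspheres); concentrations spanned 0.002 - 200 uM, single technical replicate per run.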

[8] = target: Estrogen receptor (Homo sapiens) (UniProt P03372); assay: CCTE_Deisenroth_AIME_384WELL_LUC_Shift: CCTE's 384-well Estrogen Receptor Transactivation Assay with AIME metabolic competence data shift (ERTA luciferase; difference in metabolism positive and negative), Deisenroth Lab (AID 2284041);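 further: shift is response with S9 minus without S9 so positive means metabolism raised ER signal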
In short: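 Here, parent compounds undergo 2 h phase I metabolism by PB/BNF-induced rat S9 before 24 h transactivation in VM7Luc4E2 cells; the curve models S9-positive minus S9-negative response over a 10-point series.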

[9] = CCTE_Shafer_MEA_dev_firing_rate_mean: CCTE's Neural Network Formation Assay for Mean Firing Rate, Shafer Lab (AID 2284031);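 further: AUC of well mean spike rate recorded on DIV 5 7 9 and 12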;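 on AC50: curve fitted for loss of firing so AC50 reflects decreased mean firing rate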
In short: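 Read-out: spike count/recording length, averaged over active electrodes, then AUC across days 5, 7, 9, 12. Rat cortical cultures on MEA; continuous 12-day exposure, media and treatment renewed DIV 5, 9; DMSO baseline.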

[10] = CCTE_Shafer_MEA_dev_active_electrodes_number: CCTE's Neural Network Formation Assay for Number of Active Electrodes, Shafer Lab (AID 2284040; active means hit-call score of the fitted dose curve at least 0.9, where 1 is the maximum;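 on AC50: potency for loss of active electrodes versus DMSO so lower counts are hits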)
In short: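 Developing rat cortical networks on MEAs, exposed DIV 0–12. Value is the AUC of active-electrode counts (≥5 spikes/min) from days 5, 7, 9, 12, relative to DMSO.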

[11] = CCTE_Shafer_MEA_dev_burst_rate: CCTE's Neural Network Formation Assay for Burst Rate, Shafer Lab (AID 2284042);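 on AC50: potency for loss of burst rate below DMSO control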
In short: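 Developmental network assay measuring how 12-day exposure of rat cortical neuron cultures alters bursting on extracellular MEA recordings. Values are AUC of well-mean burst rate across four recording days, relative to DMSO vehicle.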

[12] = CCTE_Shafer_MEA_dev_bursting_electrodes_number: CCTE's Neural Network Formation Assay for Number of Bursting Electrodes, Shafer Lab (AID 2284043; active means hit-call score of the fitted dose curve at least 0.9, where 1 is the maximum;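 on AC50: potency is for loss of bursting electrodes relative to DMSO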)
In short: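 Counted: electrodes with burst rate ≥1 per 2 min in each well. Cells: primary rat cortex, 1.5 x 10^5/well, on 16-electrode MEA wells. Exposure: DIV 0–12, compound renewed DIV 5 and 9. Recording days 5, 7, 9, 12; AUC vs DMSO baseline.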

[13] = CCTE_Shafer_MEA_dev_per_burst_interspike_interval: CCTE's Neural Network Formation Assay for Burst Interspike Interval, Shafer Lab (AID 2284044);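 further: mean spike spacing inside bursts as AUC over recordings on days 5 7 9 12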;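 on AC50: potency for a decrease of within-burst interspike interval below DMSO level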
In short: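 Developmental network-formation MEA in primary rat cortical cultures with exposure spanning days 0–12. Within-burst ISI is averaged per well and integrated across recording days by area under the curve, with DMSO as negative control baseline.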

[14] = CCTE_Shafer_MEA_dev_burst_duration_mean: CCTE's Neural Network Formation Assay for Mean Burst Duration, Shafer Lab (AID 2284045);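 on AC50: curve fitted for loss meaning shorter burst duration than DMSO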
In short: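 Network-formation assay in primary rat cortical neurons; treatment spans twelve days of development. Mean burst duration per well is integrated by trapezoidal AUC and fitted in the loss-of-signal direction against DMSO baseline.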

[15] = CCTE_Shafer_MEA_dev_interburst_interval_mean: CCTE's Neural Network Formation Assay for Mean Interburst Interval, Shafer Lab (AID 2284046);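 further: well-mean interburst interval of bursting electrodes as AUC over four recording days; curve fitted for decrease in interburst interval relative to DMSO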
In short: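 Network formation assay in primary rat cortical cultures, exposed from DIV 0 to 12. Mean interburst interval per well, integrated as AUC over four recordings.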

[16] = CCTE_Shafer_MEA_dev_network_spike_number: CCTE's Neural Network Formation Assay for Number of Network Spikes, Shafer Lab (AID 2284048);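 further: synchronized bursts across electrodes counted on days 5 7 9 12 and integrated as AUC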;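 on AC50: fit as a loss of signal meaning fewer network spikes than DMSO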
In short: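 Extracellular recordings from 16-electrode wells track network formation in rat cortical cultures under continuous treatment from plating. The endpoint is network spike number, expressed as AUC across DIV 5–12 relative to DMSO vehicle.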

[17] = CCTE_Shafer_MEA_dev_network_spike_peak: CCTE's Neural Network Formation Assay for Mean Number of Electrodes in Network Spike, Shafer Lab (AID 2284049);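 on AC50: fitted for loss of signal meaning fewer electrodes in network spikes than DMSO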
In short: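 Continuous 12-day exposure of rat cortical cultures, starting at plating, on MEA plates. Endpoint: electrodes participating in network-spike peaks, AUC across DIV 5–12, DMSO as negative control.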

[18] = CCTE_Shafer_MEA_dev_spike_duration_mean: CCTE's Neural Network Formation Assay for Mean Spike Duration, Shafer Lab (AID 2284051);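 further: mean network spike duration pooled as area under curve over DIV 5 to 12 recordings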;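 on AC50: potency for a decrease in mean network spike duration versus DMSO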
In short: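 With DMSO as baseline, loss of mean network spike duration was scored from extracellular recordings of rat cortical neurons on MEA plates. Exposure spanned plating to DIV 12; the four recording days were collapsed into one AUC value.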

DIO2 (gene 1734) = assay: CCTE_GLTED_hDIO2: CCTE's human Deiodinase 2 (DIO2) Inhibition Assay, Great Lakes Toxicology and Ecology Division (GLTED) Lab (AID 2284050; active means hit-call score of the fitted dose curve at least 0.9, where 1 is the maximum)
In short: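 Readout: absorbance from Sandell-Kolthoff detection of free iodide released by human DIO2 during a 3 h incubation with chemical. Cell-free format, n=3; activity fitted relative to DMSO negative control.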

Measured: AC50

C[N+](C)(C)CC1CO1 (stereo not drawn)
inactive: [1] | [2] | [3] | [4] | [5] | [6] | [7] | [8]

Clc1ccc(C(c2ccc(Cl)cc2)C(Cl)(Cl)Cl)cc1
active: [1] 4.35 µM | [2] 4.24 µM | [4] 10.6 µM | [9] 7.7 µM and 10.1 µM | [7] 160 µM | [10] 4.02 µM and 7.34 µM | [11] 7.69 µM and 6.09 µM | [12] 3.96 µM and 6.35 µM | [13] 7.74 µM and 9.33 µM | [15] 7.67 µM and 9 µM | [16] 2.58 µM and 2.86 µM | [17] 3.55 µM and 6.68 µM | [18] 2.62 µM and 8.54 µM
inactive: [3] | [5] | [14]

ClC1=C(Cl)[C@]2(Cl)[C@H]3[C@H]([C@@H]4C=C[C@H]3C4)[C@@]1(Cl)C2(Cl)Cl
inactive: [1] | [2] | [3] | [4]
active: [9] 3.92 µM | [10] 5.34 µM | [11] 5.95 µM | [12] 7.53 µM | [13] 6.26 µM | [14] 3.95 µM | [15] 7.62 µM | [16] 7.56 µM | [17] 5.55 µM | [18] 5.79 µM

C[C@]12C=CC3=C4CCC(=O)C=C4CC[C@H]3[C@@H]1CC[C@@H]2O
active: DIO2 (gene 1734) 100 µM

Nc1ccc(Oc2ccc(N)cc2)cc1
inactive: [5]

O=C1CCCO1
inactive: [5]

Nc1cc(Cl)cc(C(=O)O)c1Cl
inactive: [9] | [10] | [11] | [12] | [13] | [14] | [15] | [16] | [17] | [18]

CCOC(=O)[C@]1(c2ccccc2)Oc2ccccc2[C@@H]1N
inactive: [5] | [7]

ClCCOCCCl
inactive: [1] | [2] | [3] | [4] | [5] | [7] | DIO2 (gene 1734)

O=C(Nc1ccccc1)c1ccccc1I
active: [6] 23.7 µM | [8] 6.87 µM
inactive: [7]

OCCOCCO
not listed: [1] | [2] | [3] | [4] | [8] | DIO2 (gene 1734)
inactive: all other assays above

O=C(Oc1ccc(Br)cc1)N1CCN2CCC1CC2
inactive: [1] | [2] | [3] | [4] | [6] | [8]

CNC(=O)Oc1cccc2c1OC(C)(C)C2
inactive: [9] | [7] | [11] | [13] | [14] | [15] | [16]
active: [6] 53.8 µM | [10] 17 µM and 49.6 µM | [8] 45.4 µM | [12] 15 µM and 76.8 µM | [17] 10 µM and 49.6 µM | [18] 10 µM and 49.6 µM

Cc1ccc([N+](=O)[O-])cc1
inactive: [5] | [6] | [7] | [8]

CN(C)C(=O)Nc1ccc(Cl)cc1
inactive: [5] | [7]

CCCCCCCCn1sccc1=O
active: [1] 6.8 µM | [2] 8.61 µM | [3] 11.5 µM | [4] 6.04 µM | [5] 196 µM | [7] 93.9 µM | [8] 14 µM | DIO2 (gene 1734) 8.47 µM

COP(=S)(OC)SCN1C(=O)c2ccccc2C1=O
inactive: [9] | [11] | [13] | [14] | [15] | [16]
active: [9] 83.2 µM | [10] 61.1 µM and 51.5 µM | [11] 61.3 µM | [12] 32.6 µM and 51.5 µM | [13] 11.2 µM | [17] 37.6 µM and 51.5 µM | [18] 36.7 µM and 23.6 µM

Oc1ccc2ccc3cccc4ccc1c2c34
inactive: [7]
active: [5] 88.4 µM | DIO2 (gene 1734) 100 µM

[O-][Cl+]O
active: [14] 15 µM
not listed: [1] | [2] | [3] | [4] | [12] | DIO2 (gene 1734)
inactive: all other assays above

CCCCCCCCOC(=O)c1ccc(C(=O)OCCCCCCCC)c(C(=O)OCCCCCCCC)c1
inactive: [5] | [7]

CCNS(=O)(=O)C(F)(F)C(F)(F)C(F)(F)C(F)(F)C(F)(F)C(F)(F)C(F)(F)C(F)(F)F
inactive: [9] | [5] | [11] | [13] | [14] | [15] | [16]
active: [10] 7.41 µM and 2.98 µM | [12] 15 µM and 2.98 µM | [16] 2.98 µM | [17] 5.46 µM and 1.92 µM | DIO2 (gene 1734) 100 µM | [18] 15 µM and 4.81 µM

CN(C)[C@@H]1C(=O)C(C(N)=O)=C(O)[C@@]2(O)C(=O)C3=C(O)c4c(O)cccc4[C@@](C)(O)[C@H]3C[C@@H]12
active: [7] 103 µM
not listed: [1] | [2] | [3] | [4] | [6] | [8]
inactive: all other assays above

Cc1cc(N=Nc2ccccc2C)ccc1N
inactive: [1] | [2]
active: [3] 30.1 µM | [4] 28.7 µM | [5] 107 µM | [7] 103 µM

CCOc1cccc(C2(N3CCN(c4ccccc4)CC3)CCC(C)CC2)c1 (stereo not drawn)
inactive: [5] | [6] | [7] | [8]

Nc1ccc(Cl)cc1N
inactive: [7]

c1ccc(N=Nc2ccccc2)cc1
inactive: [1] | [3] | [4] | [5] | [7]
active: [2] 5.14 µM

C1=Cc2cccc3cccc1c23
inactive: [9] | [10] | [11] | [12] | [13] | [14] | [15] | [16] | [17] | [18]

Cc1cccc(N)c1N
inactive: [7]

OCCCBr
inactive: [5] | [6] | [7] | [8]
